Compound activity (PubChem BioAssay)
Only some compounds are listed: those with a hit (about 2.1% of all), similar ones and a draw of the others.
GALR2 antag – GALR2 (human) receptor antagonism; AID 828; GALR2-expressing cells, antagonist mode; inhibition, % at 4 µM; O43603; actives 0.39% (n = 140,000); in the data active = inhibition above about 27%;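 note: cells stimulated with galanin 1-16 at roughly its EC80; 0% = agonist challenge control and 100% = basal control without agonist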
Target sequence (O43603 whole entry, looked up): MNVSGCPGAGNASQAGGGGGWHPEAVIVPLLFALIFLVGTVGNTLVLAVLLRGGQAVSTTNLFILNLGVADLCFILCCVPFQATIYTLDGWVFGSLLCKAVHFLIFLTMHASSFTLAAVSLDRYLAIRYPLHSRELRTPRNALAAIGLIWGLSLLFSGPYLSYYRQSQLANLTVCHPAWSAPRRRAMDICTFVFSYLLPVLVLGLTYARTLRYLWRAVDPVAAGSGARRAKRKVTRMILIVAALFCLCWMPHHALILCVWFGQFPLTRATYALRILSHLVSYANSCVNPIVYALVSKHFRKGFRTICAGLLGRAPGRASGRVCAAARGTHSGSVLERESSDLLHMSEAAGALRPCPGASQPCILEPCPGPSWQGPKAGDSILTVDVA
DAT uptake mod – changed human dopamine transporter uptake under cocaine IC80. Q01959. B-score at 10 µM. actives 1.3% (n = 110,000). LLC-PK1 hDAT cells, [14C]-dopamine uptake with cocaine IC80; actives deviate in either direction;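 active = Z score or B-score, a plate-position-corrected score, falls beyond the plate's 99.7% confidence bounds, in either direction; inactive = both scores lie inside the 99.7% bounds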;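 note: scored against the spread of the other compound wells on the same plate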
S1P2 antag – antagonists of human S1P2 receptor | inhibition, % at 5 µM | actives 0.21% (n = 97,000) | cell-based S1P2 antagonist assay, inhibition at 5 uM; in the data active = inhibition above about 45%;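 note: CRE beta-lactamase reporter cells expressing human S1P2 stimulated with S1P; 0% = agonist at EC80 alone and 100% = agonist plus reference antagonist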
GALR2 ag – activates the human galanin receptor 2; O43603; GALR2-expressing cells, agonist activation read-out; activation, % (no concentration beside the values); actives 0.48% (n = 140,000); AID 803; in the data active = activation above about 5%, passing the limit was not always enough;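 note: 0% = vehicle buffer wells and 100% = reference agonist at full effect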
S1P2 ag – activates the human S1P2 receptor. S1P2-expressing cell line, agonist reporter read-out. activation, % at 4.5 µM. AID 729. actives 0.46% (n = 97,000); in the data active = activation above about 16%;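 note: 0% = vehicle low control and 100% = maximal reference agonist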
GALR2 agon conf – confirmation of human galanin receptor 2 (GALR2) agonists; shares compounds with GALR2 ag; GALR2-expressing cells, agonist activation; activation, % at 5.6 µM; actives 10% (n = 460); in the data active = activation above about 8.4%;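 note: 0% = buffer-only vehicle wells and 100% = full reference agonist response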
BLA activ ctr – counter-screen for GALR2 agonists: beta-lactamase reporter activators | CHO NFAT-bla reporter, beta-lactamase FRET activation | AID 865 | activation, % at 5.6 µM | actives 10% (n = 460) | shares compounds with GALR2 ag;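 active = activation above the screen-wide mean activation plus 3 SD, cut at about 8% in these data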;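 note: 0% = DMSO with PBS wells and 100% = thapsigargin positive control wells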
Starred values were filed as active, the others as inactive; . = no result shown.

SMILES	GALR2 antag	DAT uptake mod	S1P2 antag	GALR2 ag	S1P2 ag	others
CC(NC1CCCCC1)C(O)C12CC3CC(CC(C3)C1)C2 (stereo unspecified)	6	-1.2	-11	19*	-4	GALR2 agon conf=0;BLA activ ctr=-2
CN1C(=O)c2ccccc2NC(=O)[C@]12O[C@@H]2c1ccccc1	.	-0.48	.	.	.
CC(C(=O)c1c[nH]c2ccccc12)N1CCSCC1 (stereo unspecified)	14	0.24	10	-4	-6
O=S(=O)(c1ccccc1)N1CN2CCN(C2)C1	-4	-0.77	17	0	-4
CCC(C)NC(=O)c1c(N)n(CC2CCCO2)c2nc3ccccc3nc12 (stereo unspecified)	4	1.8	.	3	.
O=[N+]([O-])c1ccc(N2CCCC2)cc1N/N=C1\CN2CCC1CC2	-10	.	.	-1	.
COc1cc2c3cc1Oc1cc(ccc1O)C[C@@H]1c4c(cc(OC)c(O)c4Oc4ccc(cc4)C[C@H]3N(C)CC2)CCN1C	-1	0.29	.	9.6*	.	GALR2 agon conf=12*;BLA activ ctr=1
CN(C)C(=S)SSC(=S)N(C)C	.	1	.	.	.
C[C@H]1O[C@@H](O[C@H]2[C@@H](O)C[C@H](O[C@H]3[C@@H](O)C[C@H](O[C@H]4CC[C@@]5(C)[C@H](CC[C@@H]6[C@@H]5CC[C@]5(C)[C@@H](C7=CC(=O)OC7)CC[C@]65O)C4)O[C@@H]3C)O[C@@H]2C)C[C@H](O)[C@@H]1O	-2	-7.2*	.	0	.
CCC(C)NC(=O)c1c(N)n(Cc2ccc3c(c2)OCO3)c2nc3ccccc3nc12 (stereo unspecified)	-12	0.56	-169	84*	140*
CCC(C)n1c(O)c(/C=N/NC(=O)c2ccncc2)c(=O)[nH]c1=S (stereo unspecified)	5	.	.	0	.
CCCCCc1nc2c(c(=O)c3ccccc3n2C)c(=O)n1C1CCCCCC1	-2	.	.	7.3*	.
C=C(C)[C@@]12OC3(c4ccccc4)O[C@@H]1C1[C@@H]4O[C@]4(CO)[C@@H](O)[C@]4(O)C(=O)C(C)=C[C@H]4[C@@]1(O3)[C@H](C)[C@H]2OC(=O)/C=C/C=C/c1ccccc1 (stereo partly specified)	.	-6.3*	.	.	.
CCCCn1c(N)c(C(=O)NCCN2CCOCC2)c2nc3ccccc3nc21	-4	2.1	-17	3	2
Cc1ccccc1C1=NCC(=O)N(CC(=O)N2CCCCC2)c2sc(C)c(C)c21	0	1.3	-1	0	-5
CC/C(=C\C=C\[C@@H]1C=C[C@@H]2CCC[C@H]2[C@@H]1C(=O)c1ccc[nH]1)[C@@H]1O[C@@H]([C@@H](C)C(=O)O)CC[C@@H]1C	-26	-4*	-33	1	4
Nc1c(C(=O)NCCc2ccccc2)c2nc3ccccc3nc2n1CCN1CCOCC1	-12	0.15	-28	25*	31*
CC(C)(C)P(=O)(c1ccncc1)N1CCCC1 (stereo unspecified)	0	6.2*	6	-1	-4
CC(C)C/C(=N/O)c1c[nH]c2ccccc12	8	4.2*	-13	1	0
Cc1ccc(CN2CC3CC(C2)c2cccc(=O)n2C3)cc1 (stereo unspecified)	-4	0.38	7	0	-4
Cc1c2ccncc2c(C)c2c1[nH]c1ccccc12	1	-0.0073	.	12*	.	GALR2 agon conf=13*;BLA activ ctr=4
CC(C)CCNC(=O)c1c(N)n(CC2CCCO2)c2nc3ccccc3nc12 (stereo unspecified)	-11	1	-62	32*	40*
COCCCn1c(N)c(C(=O)OC(C)COC)c2nc3ccccc3nc21 (stereo unspecified)	-9	0.92	.	1	.
COc1ccccc1-n1c(O)c(C=Nc2c(C)n(C)n(-c3ccccc3)c2=O)c(=O)[nH]c1=O	13	0.11	.	-1	.
O=C(N/N=C1/CN2CCC1CC2)c1cc2ccccc2cc1O	10	-8.2*	-3	-2	-3
SMILES	GALR2 antag	DAT uptake mod	S1P2 antag	GALR2 ag	S1P2 ag	others
CC(C)N1C(=O)NC(=O)C2(Cc3cc([N+](=O)[O-])ccc3N(C)C2c2ccccc2)C1=O (stereo unspecified)	12	.	.	0	.
COCCNP(=O)(c1ccccc1)c1nc2ccccc2s1 (stereo unspecified)	-7	.	23	12*	1	GALR2 agon conf=-1;BLA activ ctr=0
CNCC1(c2ccccc2)CCCC1	-5	-7.4*	-4	-2	-9
CC(C)(C)c1ccc(S(=O)(=O)N2CC3CC(C2)c2cccc(=O)n2C3)cc1 (stereo unspecified)	-2	2.4*	2	-3	-5
CCC(C)NC(=O)c1c(N)n(CCCOC)c2nc3ccccc3nc12 (stereo unspecified)	-9	2.3	-69	16*	25*
COC[C@]12CN(C)C3C4[C@H](OC)[C@H]1C3([C@@H](OC)C[C@H]2O)[C@@H]1C[C@@]2(O)[C@H](OC(=O)c3ccccc3)[C@@H]1[C@]4(OC(C)=O)[C@@H](O)[C@@H]2OC	.	0.2	.	.	.
C=CCn1c(O)c(C(CC)=NCCc2ccccc2)c(=O)[nH]c1=O	-13	-0.62	-6	12*	-3	GALR2 agon conf=0;BLA activ ctr=1
COc1ccc(CCNC(=O)c2c(N)n(CCN3CCOCC3)c3nc4ccccc4nc23)cc1	-6	1.9	-24	7	27*
CCOP(=O)(OCC)C(NC(=O)C(Cl)Cl)C(Cl)(Cl)Cl (stereo unspecified)	-7	-1.3	-6	-2	-5
C[C@@H]1O[C@@H](O[C@H]2C[C@@H](O)[C@]3(CO)[C@H]4[C@H](O)C[C@]5(C)[C@@H](C6=CC(=O)OC6)CC[C@]5(O)[C@@H]4CC[C@]3(O)C2)[C@H](O)[C@H](O)[C@H]1O	-14	-6.6*	.	-1	.
CC(C)Oc1cc(-n2c(=S)[nH]c3ccccc3c2=O)c(Cl)cc1Cl	7	-0.76	-16	-1	-3
O/N=C1\CCC2CN(C3CCCCC3)CC2C1 (stereo unspecified)	1	-0.49	.	-1	.
CCN1CCN(Cc2nnnn2C(C)(C)C)CC1	6	-1.1	-9	-2	-1
CN1CCc2cc(O)cc3c2[C@H]1Cc1ccc(O)c(O)c1-3	.	1.7	.	.	.
CC1=CC(C)C(COC(N)=O)(COC(N)=O)C(C)C1 (stereo unspecified)	0	-0.06	-8	0	2
CCN(CC)C1=NC(=[N+](CC)CC)c2ccccc21	16	-3*	4	-2	-9
O=C(CNC1CCCCC1)N1CCC2(CC1)OCCO2	-1	-1.3	-5	-2	-4
COc1ccc(OCC(=O)N2CCN(Cc3c[nH]c4ccccc34)CC2)cc1	11	4.3*	12	-1	-7
Cc1ccc(C(=O)C2(C)N(O)C(C)C(c3cccs3)=[N+]2[O-])cc1 (stereo unspecified)	1	-0.44	7	-2	-2
